Compound activity: PubChem BioAssay, National Center for Advancing Translational Sciences (NCATS)
Shown is part of a subset that was picked to be rich in hits.
VACV mCherry inh = inhibitors of vaccinia virus infection (mCherry reporter signal); Potency, µM (titrated, usually from 36.5 µM), for inactives: at the highest dose activity change, negative = inhibition, hits mostly inhibitors; 310,000 compounds, 0.63% hits; Vaccinia virus mCherry reporter infection, fluorescence; AID 720579; calls by dose curve; tested in A549 cells; note: potency is the fitted concentration of half-maximal effect; % is set by controls: 0 for no effect and ±100 for the full control effect; nearly all actives have a fitted effect of over 35% in size
MARV entry inh = inhibitors of Marburg virus binding or cell entry | Marburg virus pseudotyped entry inhibition, cell reporter | Potency, µM (highest dose often 37.8 µM), for inactives: top-dose activity change, negative = inhibition, actives largely listed as inhibitors | 300,000 compounds, 1.8% hits; calls by dose curve; tested in HEK293 cells; note: potency is the fitted concentration of half-maximal effect; % is set by controls: 0 for no effect and ±100 for the full control effect
LASV entry inh = inhibitors of Lassa virus binding or cell entry; Lassa virus pseudotype entry inhibition, cell reporter; Potency, µM (series often up to 37.9 µM), for the others: at the highest dose activity change, negative = inhibition, usual class: inhibitors; 300,000 compounds, 1.2% hits; AID 540256; calls by dose curve; tested in HEK293 cells; note: potency is the fitted concentration of half-maximal effect; % is set by controls: 0 for no effect and ±100 for the full control effect; nearly all actives have a fitted effect of over 50% in size
CHX counter = affects cycloheximide protein synthesis inhibition readout, counter-screen. 300,000 compounds, 12% hits. AID 2314. cell reporter, cycloheximide protein synthesis inhibition counterscreen. max response, %; in the data active = max response mostly above about 13%, no sharp cut-off; inactive = mostly below about 14%; note: read at 38.3 µM for the half of the compounds with a filed dose; 0% is about no effect
VACV Venus inh = vaccinia inhibition (Venus reporter); Vaccinia virus Venus reporter expression, fluorescence; Potency, µM (top dose mostly 36.5 µM), without a hit: at the highest dose activity change, negative = inhibition, usual class: inhibitors; 330,000 compounds, 0.46% hits; calls by dose curve; tested in A549 cells; note: potency is the fitted concentration of half-maximal effect; % is set by controls: 0 for no effect and ±100 for the full control effect; nearly all actives have a fitted effect of over 30% in size
Shiga inhibitor = inhibitors of Shiga toxin in Vero cells; Vero cells, Shiga toxin protein synthesis inhibition reporter; inhibition, % at 38.7 µM; 290,000 compounds, 9.2% hits; in the data active = inhibition mostly above about 28%, no sharp cut-off; inactive = mostly below about 43%; note: 0% is about no effect
* = called active by the depositor; i = inactive; ? = inconclusive; · = no result given; + = active, no number; [ ] = remark or other dose.

SMILES | VACV mCherry inh | MARV entry inh | LASV entry inh | CHX counter | VACV Venus inh | Shiga inhibitor
O=C(O)c1cccc([N+](=O)[O-])c1C(=O)Nc1ccc2ccccc2c1 | · | · | · | 20* | · | 22
CCN(CC)c1ccc(/C=N/NC(=O)c2c[nH]c3ccccc23)cc1 | ? | 4% | 11µM* | 35* | ? | 40*
Cc1cccc(C(=O)N2CCC(=O)N([C@H](COCc3cccc(Cl)c3)Cc3ccccc3)CC2)c1 | -1% | · | · | 5 | -6% | -14
Cc1cc(Cl)ccc1NC(=O)c1cc2ccccn2n1 | i | · | ? | · | -7% | ·
CC(=O)Nc1cccc(C(=O)N/N=C/c2ccc(F)cc2)c1 | -6% | 4%[46.1 µM] | ? | 34* | 0% | 83*
Fc1cccc(NCc2cn3ccccc3n2)c1 | · | ? | ? | 51* | · | 126*
CCc1ccccc1NC(=O)N1CCN(c2cc(-c3noc(C)n3)ccc2C)CC1 | -7% | · | 14%[46.1 µM] | · | 0% | ·
O=c1c2sc(-c3ccccc3)cc2nc2n1CCC2 | -30% | 4.5µM* | ? | 24* | -20% | 26*
COc1ccccc1OCc1nc(C#N)c(NCc2ccco2)o1 | -19% | -28% | 5% | 8 | -1% | 15
CN(C)S(=O)(=O)c1cccc(NC(=O)CSc2nc3ccccc3n2-c2ccccc2)c1 | ? | ? | ? | 6 | ? | -7
Cc1oc(=O)c(NC(=O)c2ccccc2)cc1C(=O)c1ccccc1 | · | 2% | ? | 64* | · | 101*
CC(=O)ON(C(C)=O)c1ccc(/C=C2/C=Cc3ccccc32)cc1 | -2% | · | · | · | -22% | ·
COc1ccc2oc(=O)c(-c3nc(C)cs3)cc2c1 | · | -15% | -6% | 32* | · | 45*
O=C(Nc1cccc2ccccc12)c1cccc([N+](=O)[O-])c1 | · | · | · | 2 | · | -9
Cc1oc(C(C)(C)C)cc1C(=O)Nc1ccc2c(c1)OCCO2 | -14% | -12% | -4% | 53* | -19% | 102*
Cc1ccc(NS(=O)(=O)c2c(C)[nH]c(C)c2C(=O)N2CCCCC2)c(Cl)c1 | · | · | · | -6 | · | -4
CCc1[nH]nc(C(=O)NC2CCCc3c2cnn3-c2cc(C)cc(C)c2)c1C (centres undefined) | ? | 3.5µM* | ? | 27* | 7% | 55*
O=C(O)c1ccc(N/N=C/c2ccc3nccnc3c2)cc1 | · | · | · | -6 | · | -23
CCC1(C2CCN(Cc3cc4ccccc4o3)CC2)NC(=O)N(CC2COc3ccccc3O2)C1=O (centres undefined) | ? | · | · | · | -35% | ·
Nc1nc(NC(=O)c2ccccc2Cl)nn1-c1ccccc1 | i | 24%[46.1 µM] | 9%[46.1 µM] | 13 | -12% | 19
O=C(/C=C/c1ccc([N+](=O)[O-])cc1)NCc1ccccn1 | i | 24% | 11% | -1 | -5% | -4
O=C(Nc1cccnc1)c1noc2c1CCCC2 | · | 16% | -1% | 47* | · | 85*
c1ccc(COc2ccc(OCCCn3cncn3)cc2)cc1 | -18% | ? | -9% | 35* | -16% | 61*
CN(C)c1ccc(N=Cc2nc(-c3ccccc3)oc2OC(=O)c2cccc(Br)c2)cc1 | -11% | -17% | 5% | 40* | -11% | +
Cc1cc(Br)ccc1SCC(=O)OCC(=O)NC1CCCC1 | · | · | · | 5 | · | -8
SMILES | VACV mCherry inh | MARV entry inh | LASV entry inh | CHX counter | VACV Venus inh | Shiga inhibitor
CCOc1ccc(C(=O)CCN2CCCCCC2)cc1 | · | -8% | ? | 15 | -16% | -2
Cc1cc(C)n2nc(C(=O)Nc3ccc4c(c3)OCO4)nc2n1 | · | 16%[46.1 µM] | ? | 32* | -15% | 61*
COc1ccccc1NC(=O)CCc1nc2ccccc2s1 | -9% | 26%[46.1 µM] | -1% | 15* | -1% | 55
CCOCC(=O)Nc1nnc(C2CCCCC2)s1 | -24% | -25%[46.1 µM] | -9% | 36* | -14% | 46*
C=CC[C@H](CC(=O)N(CCO)Cc1ccccc1)C(=O)N[C@@H](COC(=O)[C@@H](CC=C)Cc1ccc(F)cc1)Cc1c[nH]c2ccccc12 | 11µM* | · | · | · | 10µM* | ·
CCC(=O)Nc1ccc2oc(-c3cccc(C)c3)nc2c1 | -20% | ? | ? | 35* | -14% | +
COc1ccc(S(=O)(=O)c2cnc3ccc(Cl)cc3c2N2CCCCC2C)cc1 (centres undefined) | -16% | ? | · | · | ? | ·
CC(C)c1ccc(Nc2c(-c3ccco3)nc3ccccn23)cc1 | -14% | -13%[46.1 µM] | -21%[46.1 µM] | · | ? | ·
O=C(Nc1cccc(O)c1)c1cc(-c2ccccc2Cl)on1 | -18% | 7.1µM* | 5µM* | 6 | -6% | -12
C[C@@H](C(=O)Nc1ccc2ccccc2c1)[C@H]1C[C@]1(C)[C@H](NS(=O)(=O)c1ccc(-c2ccccc2)cc1)c1ccccc1 | i | 12µM* | -21% | 8 | -5% | 7
COc1ccc(/C=C(/NC(=O)c2ccco2)C(=O)N2CCc3ccccc32)cc1OC | i | -6%[46.1 µM] | 7.9µM* | 4 | 0% | -4
COc1cc(C(=O)N/N=C/C2CC=CCC2)cc(OC)c1OC (centres undefined) | ? | ? | ? | 3 | ? | -1
CCOc1ccc(OCCOC(=O)C2CCN(S(=O)(=O)c3ccc(C)c(C)c3)CC2)cc1 | -23% | 2% | 13% | · | -16% | ·
Cc1ccc(C)c(CN2C(=O)c3ccccc3S(=O)c3ccc(C(=O)N(C)Cc4ccccc4)cc32)c1 (centres undefined) | -13% | ? | ? | · | -5% | ·
COc1ccc2oc(C(=O)OCC(=O)NCCc3ccccc3)c(C)c2c1 | -1% | 7% | -9% | · | -6% | ·
O=C1C(Cl)=C(N2CCCC2)C(=O)N1c1ccccc1F | · | · | · | -5 | · | ·
C#CCN(C[C@@H]1[C@@H](OC(=O)NCc2ccccc2F)[C@@H](OC(=O)NCc2ccccc2F)Cn2c(=O)ccc(=O)n21)S(=O)(=O)c1ccc(C)cc1 | ? | · | · | · | 7.1µM* | ·
Cc1cccc(Nc2nc(-c3c(C)nc4ccccn34)cs2)c1 | ? | ? | ? | 0 | ? | -19
O=C(Cn1cc2c(n1)CCCC2)Nc1cc(-c2cccc(Cl)c2)no1 | 5% | · | · | 28* | 10% | 44*
O=C1[C@@H]2[C@@H]3C[C@@H]([C@H]4ON=C(c5ccc(OCc6ccccc6)cc5)[C@@H]34)[C@@H]2C(=O)N1c1ccc2c(c1)OCO2 | i | 4.5µM* | -15% | 8 | -14% | 2
CN(C)[C@H]1CCN([C@@H]2C[S+](=O)([O-])N[C@@H]2COCc2ccccc2)C1 | · | · | 4%[46.1 µM] | · | · | ·
CC(C)OC(=O)n1c(=S)oc2ccccc21 | -4% | ? | -21% | 44* | -15% | 68*
CCc1ccc(NC(=O)c2sc(-n3nc(C)c(Cc4ccc(OC)cc4)c3C)nc2C)cc1 | -4% | ? | 12%[46.1 µM] | · | -14% | ·
Cn1c(C(=O)N2CCCc3ccccc32)cc2sccc21 | · | ? | 4% | 26* | · | 32
O=C(O)CCC(=O)N1CCN(c2ccc(C(=O)c3ccc(F)cc3)cc2)CC1 | · | 25% | 5% | 0 | -5% | 12
O=C(O)C1Nc2ccc(C(F)(F)F)cc2C2OCCC12 (centres undefined) | -12% | · | · | · | -9% | ·
CC(C(=O)OCc1nnc(-c2ccccc2)o1)N1C(=O)C2CCCCC2C1=O (centres undefined) | -14% | · | · | 37* | -11% | 70*
Cc1ccc(C(=O)N/N=C\c2ccncc2)s1 | i | 7%[46.1 µM] | 15%[46.1 µM] | 40* | -17% | 53*
